For assay [1], the target named is Protein kinase C gamma type (Homo sapiens) (UniProt P05129). The settings on record: at 1 µM.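 Note: each value is an averaged percent inhibition of the enzyme.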
The target of assay [2] is T1, Protein kinase C iota type (Homo sapiens) (UniProt P41743).
T1 sequence (whole entry): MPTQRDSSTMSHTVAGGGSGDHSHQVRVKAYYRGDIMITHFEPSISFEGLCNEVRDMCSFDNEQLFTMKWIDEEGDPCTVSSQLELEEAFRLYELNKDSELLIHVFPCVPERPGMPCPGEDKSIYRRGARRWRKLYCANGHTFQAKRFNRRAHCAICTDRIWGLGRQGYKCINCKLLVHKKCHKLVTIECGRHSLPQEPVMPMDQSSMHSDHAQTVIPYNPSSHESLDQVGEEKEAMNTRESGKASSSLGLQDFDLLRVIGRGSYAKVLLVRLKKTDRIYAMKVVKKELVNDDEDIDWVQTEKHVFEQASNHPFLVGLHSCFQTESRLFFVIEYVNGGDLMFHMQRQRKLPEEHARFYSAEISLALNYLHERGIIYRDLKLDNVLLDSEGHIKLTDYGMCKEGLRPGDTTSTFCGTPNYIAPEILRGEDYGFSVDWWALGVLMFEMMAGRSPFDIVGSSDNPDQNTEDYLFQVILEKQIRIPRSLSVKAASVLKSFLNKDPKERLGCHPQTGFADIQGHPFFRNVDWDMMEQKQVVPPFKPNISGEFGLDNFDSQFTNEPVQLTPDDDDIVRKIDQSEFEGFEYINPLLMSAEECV
The settings on record: at 0.1 µM.

Assay [3] has as its target T1, Protein kinase C iota type (Homo sapiens). The settings on record: at 1 µM.
For assay [4], the target named is Protein kinase C theta type (Homo sapiens) (UniProt Q04759). The settings on record: at 0.1 µM.
Chain of Protein kinase C theta type (Homo sapiens) (Q04759 whole entry, looked up): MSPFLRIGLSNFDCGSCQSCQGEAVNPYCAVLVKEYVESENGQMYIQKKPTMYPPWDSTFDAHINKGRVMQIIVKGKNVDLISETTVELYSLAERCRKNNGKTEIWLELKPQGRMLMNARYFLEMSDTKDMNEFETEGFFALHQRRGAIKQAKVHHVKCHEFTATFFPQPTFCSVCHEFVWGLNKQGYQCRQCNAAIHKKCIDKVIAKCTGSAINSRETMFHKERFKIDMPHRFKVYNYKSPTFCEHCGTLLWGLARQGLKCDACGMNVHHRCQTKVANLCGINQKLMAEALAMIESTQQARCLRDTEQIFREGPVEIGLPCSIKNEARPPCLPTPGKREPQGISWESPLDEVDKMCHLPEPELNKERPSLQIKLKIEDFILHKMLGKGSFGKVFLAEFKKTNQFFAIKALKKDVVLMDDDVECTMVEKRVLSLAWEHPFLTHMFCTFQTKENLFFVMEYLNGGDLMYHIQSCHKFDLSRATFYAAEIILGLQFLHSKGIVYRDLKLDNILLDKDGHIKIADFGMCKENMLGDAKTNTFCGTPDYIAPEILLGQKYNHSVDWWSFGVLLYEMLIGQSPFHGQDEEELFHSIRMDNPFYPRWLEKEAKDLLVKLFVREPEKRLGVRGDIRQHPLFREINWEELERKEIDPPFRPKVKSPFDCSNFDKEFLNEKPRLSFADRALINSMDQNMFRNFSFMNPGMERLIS
Assay [5] has the same target. The settings on record: at 1 µM.
Assay [6] addresses Protein kinase C beta type (Homo sapiens) (UniProt P05771). The settings on record: at 0.1 µM.
For assay [7] the target is unchanged. The settings on record: at 1 µM.
Assay [8] concerns the target T2, Serine/threonine-protein kinase D1 (Homo sapiens) (UniProt Q15139).
T2 sequence (whole entry): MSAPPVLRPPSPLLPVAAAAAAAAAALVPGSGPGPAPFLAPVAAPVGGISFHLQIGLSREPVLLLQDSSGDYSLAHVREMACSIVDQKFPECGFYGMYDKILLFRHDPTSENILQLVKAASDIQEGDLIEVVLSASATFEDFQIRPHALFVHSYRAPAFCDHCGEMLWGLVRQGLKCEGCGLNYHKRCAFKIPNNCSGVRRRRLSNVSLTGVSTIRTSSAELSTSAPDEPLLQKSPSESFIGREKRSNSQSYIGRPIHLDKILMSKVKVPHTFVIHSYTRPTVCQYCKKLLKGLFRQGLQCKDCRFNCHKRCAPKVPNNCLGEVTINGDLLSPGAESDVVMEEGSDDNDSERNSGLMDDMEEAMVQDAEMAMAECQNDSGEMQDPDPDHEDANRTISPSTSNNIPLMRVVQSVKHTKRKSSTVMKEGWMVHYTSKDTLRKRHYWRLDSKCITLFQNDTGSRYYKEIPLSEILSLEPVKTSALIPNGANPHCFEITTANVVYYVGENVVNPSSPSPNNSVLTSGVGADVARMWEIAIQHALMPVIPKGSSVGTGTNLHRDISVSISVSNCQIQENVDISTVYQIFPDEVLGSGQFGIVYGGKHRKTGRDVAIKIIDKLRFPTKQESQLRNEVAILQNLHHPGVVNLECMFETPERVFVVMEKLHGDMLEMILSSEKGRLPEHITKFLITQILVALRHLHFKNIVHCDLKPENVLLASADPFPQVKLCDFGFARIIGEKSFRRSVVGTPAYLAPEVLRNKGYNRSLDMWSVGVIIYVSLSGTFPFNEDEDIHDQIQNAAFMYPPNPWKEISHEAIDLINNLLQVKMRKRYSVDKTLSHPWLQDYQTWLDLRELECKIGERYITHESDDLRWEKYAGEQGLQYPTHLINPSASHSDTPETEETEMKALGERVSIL
The settings on record: at 0.1 µM.

Assay [9] deals with T2, Serine/threonine-protein kinase D1 (Homo sapiens). The settings on record: at 1 µM.
For assay [10], the target named is T3, Serine/threonine-protein kinase D2 (Homo sapiens) (UniProt Q9BZL6).
T3 sequence (whole entry): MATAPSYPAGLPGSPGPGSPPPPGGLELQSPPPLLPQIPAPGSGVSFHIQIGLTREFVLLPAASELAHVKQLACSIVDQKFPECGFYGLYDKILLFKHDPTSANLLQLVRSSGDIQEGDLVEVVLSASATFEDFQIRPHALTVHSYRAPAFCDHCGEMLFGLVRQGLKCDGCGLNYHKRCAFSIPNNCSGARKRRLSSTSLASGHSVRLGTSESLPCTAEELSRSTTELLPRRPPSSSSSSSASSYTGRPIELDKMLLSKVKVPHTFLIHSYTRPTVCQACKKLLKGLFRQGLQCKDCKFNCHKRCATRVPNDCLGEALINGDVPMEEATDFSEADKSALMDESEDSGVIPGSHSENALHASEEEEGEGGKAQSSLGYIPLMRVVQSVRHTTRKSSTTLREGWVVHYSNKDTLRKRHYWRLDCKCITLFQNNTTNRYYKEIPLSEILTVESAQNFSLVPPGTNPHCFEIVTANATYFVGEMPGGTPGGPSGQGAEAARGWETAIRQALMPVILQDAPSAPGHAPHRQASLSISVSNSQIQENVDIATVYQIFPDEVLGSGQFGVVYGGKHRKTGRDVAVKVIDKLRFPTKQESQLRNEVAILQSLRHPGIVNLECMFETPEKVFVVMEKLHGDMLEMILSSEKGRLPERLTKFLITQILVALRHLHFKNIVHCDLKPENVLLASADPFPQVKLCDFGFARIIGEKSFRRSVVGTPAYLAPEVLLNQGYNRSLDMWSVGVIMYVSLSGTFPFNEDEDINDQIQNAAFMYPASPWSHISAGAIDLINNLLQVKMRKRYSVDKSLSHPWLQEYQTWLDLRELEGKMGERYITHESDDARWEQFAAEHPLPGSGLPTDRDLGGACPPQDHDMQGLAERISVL
Particulars: at 0.1 µM.

Assay [11] has as its target T3, Serine/threonine-protein kinase D2 (Homo sapiens). Particulars: at 1 µM.
Assay [12] addresses T4, Serine/threonine-protein kinase D3 (Homo sapiens) (UniProt O94806).
T4 sequence (whole entry): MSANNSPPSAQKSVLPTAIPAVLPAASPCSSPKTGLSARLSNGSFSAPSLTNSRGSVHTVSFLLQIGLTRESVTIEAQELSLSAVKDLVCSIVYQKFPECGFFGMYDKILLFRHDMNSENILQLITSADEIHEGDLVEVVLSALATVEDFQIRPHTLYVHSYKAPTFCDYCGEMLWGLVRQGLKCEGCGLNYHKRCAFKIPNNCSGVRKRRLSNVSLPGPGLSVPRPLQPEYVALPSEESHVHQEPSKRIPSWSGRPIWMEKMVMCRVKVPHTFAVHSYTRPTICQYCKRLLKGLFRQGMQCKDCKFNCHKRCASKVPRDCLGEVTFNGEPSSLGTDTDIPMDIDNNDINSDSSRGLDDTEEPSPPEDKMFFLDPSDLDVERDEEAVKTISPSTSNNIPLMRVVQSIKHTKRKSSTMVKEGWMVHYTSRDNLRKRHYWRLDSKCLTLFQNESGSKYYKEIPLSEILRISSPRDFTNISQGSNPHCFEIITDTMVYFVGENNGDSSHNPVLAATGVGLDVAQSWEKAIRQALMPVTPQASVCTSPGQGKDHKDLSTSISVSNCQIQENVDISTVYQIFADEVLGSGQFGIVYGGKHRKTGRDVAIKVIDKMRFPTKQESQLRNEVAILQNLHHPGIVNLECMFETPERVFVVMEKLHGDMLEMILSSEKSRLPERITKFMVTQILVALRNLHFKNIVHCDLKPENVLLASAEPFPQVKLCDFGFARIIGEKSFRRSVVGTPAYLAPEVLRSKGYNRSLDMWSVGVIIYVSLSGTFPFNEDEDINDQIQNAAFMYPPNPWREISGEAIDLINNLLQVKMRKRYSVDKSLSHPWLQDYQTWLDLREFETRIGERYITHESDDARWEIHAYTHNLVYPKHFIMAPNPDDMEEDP
Particulars: at 0.1 µM.

For assay [13], the target named is T4, Serine/threonine-protein kinase D3 (Homo sapiens). The settings on record: at 1 µM.
Assay [14] addresses T5, cGMP-dependent protein kinase 1 (Homo sapiens) (UniProt Q13976).
T5 sequence (whole entry): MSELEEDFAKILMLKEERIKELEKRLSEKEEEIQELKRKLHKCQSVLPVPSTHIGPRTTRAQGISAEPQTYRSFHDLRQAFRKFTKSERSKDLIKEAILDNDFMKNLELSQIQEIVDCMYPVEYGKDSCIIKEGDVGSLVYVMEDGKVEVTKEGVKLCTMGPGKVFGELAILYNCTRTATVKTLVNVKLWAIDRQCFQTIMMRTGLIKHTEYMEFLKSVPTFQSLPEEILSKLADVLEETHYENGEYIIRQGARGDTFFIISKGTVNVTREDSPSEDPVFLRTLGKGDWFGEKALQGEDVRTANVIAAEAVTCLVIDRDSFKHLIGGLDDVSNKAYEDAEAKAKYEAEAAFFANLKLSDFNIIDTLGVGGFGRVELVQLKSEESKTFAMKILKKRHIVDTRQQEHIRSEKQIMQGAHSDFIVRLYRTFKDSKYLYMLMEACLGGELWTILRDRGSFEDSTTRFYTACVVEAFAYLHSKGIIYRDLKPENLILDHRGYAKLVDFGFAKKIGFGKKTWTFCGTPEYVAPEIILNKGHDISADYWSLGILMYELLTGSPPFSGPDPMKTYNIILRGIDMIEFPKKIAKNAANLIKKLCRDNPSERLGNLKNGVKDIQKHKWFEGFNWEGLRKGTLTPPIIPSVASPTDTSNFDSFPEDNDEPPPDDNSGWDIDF
The settings on record: at 0.1 µM.

Assay [15] addresses T5, cGMP-dependent protein kinase 1 (Homo sapiens). The settings on record: at 1 µM.
The target in assay [16] is T6, cGMP-dependent protein kinase 2 (Homo sapiens) (UniProt Q13237).
T6 sequence (whole entry): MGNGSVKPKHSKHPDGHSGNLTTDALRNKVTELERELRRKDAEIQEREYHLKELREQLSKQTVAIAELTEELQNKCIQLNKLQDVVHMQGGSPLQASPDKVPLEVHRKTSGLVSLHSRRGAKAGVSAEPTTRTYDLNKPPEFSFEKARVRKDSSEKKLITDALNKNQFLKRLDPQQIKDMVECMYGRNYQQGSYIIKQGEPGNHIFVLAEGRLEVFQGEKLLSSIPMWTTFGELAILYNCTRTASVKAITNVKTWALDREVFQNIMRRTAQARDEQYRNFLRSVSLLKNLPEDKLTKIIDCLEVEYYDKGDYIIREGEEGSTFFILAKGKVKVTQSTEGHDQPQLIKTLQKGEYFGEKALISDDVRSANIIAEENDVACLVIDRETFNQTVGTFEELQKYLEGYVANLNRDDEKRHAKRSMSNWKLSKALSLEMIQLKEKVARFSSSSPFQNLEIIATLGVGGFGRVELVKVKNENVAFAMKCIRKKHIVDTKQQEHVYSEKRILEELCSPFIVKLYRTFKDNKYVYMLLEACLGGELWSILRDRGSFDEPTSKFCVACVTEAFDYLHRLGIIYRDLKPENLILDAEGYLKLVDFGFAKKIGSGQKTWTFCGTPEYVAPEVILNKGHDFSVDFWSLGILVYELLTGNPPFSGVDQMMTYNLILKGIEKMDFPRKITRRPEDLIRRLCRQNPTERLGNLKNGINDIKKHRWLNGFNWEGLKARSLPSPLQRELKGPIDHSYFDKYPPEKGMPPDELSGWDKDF
Particulars: at 0.1 µM.

Assay [17] has as its target T6, cGMP-dependent protein kinase 2 (Homo sapiens). Particulars: at 1 µM.
Assay [18] deals with T7, cAMP-dependent protein kinase catalytic subunit PRKX (Homo sapiens) (UniProt P51817).
T7 sequence (whole entry): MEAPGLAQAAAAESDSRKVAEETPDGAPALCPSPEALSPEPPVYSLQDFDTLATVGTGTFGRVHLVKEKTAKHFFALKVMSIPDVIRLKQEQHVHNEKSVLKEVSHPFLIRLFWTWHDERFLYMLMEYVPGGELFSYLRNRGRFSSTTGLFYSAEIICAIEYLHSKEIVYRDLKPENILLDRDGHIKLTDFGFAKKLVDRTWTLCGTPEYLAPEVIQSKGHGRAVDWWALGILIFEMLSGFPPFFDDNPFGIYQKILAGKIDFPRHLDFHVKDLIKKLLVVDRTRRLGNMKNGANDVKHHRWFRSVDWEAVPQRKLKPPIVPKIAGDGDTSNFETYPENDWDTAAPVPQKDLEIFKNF
Particulars: at 0.1 µM.

For assay [19], the target named is T7, cAMP-dependent protein kinase catalytic subunit PRKX (Homo sapiens). Particulars: at 1 µM.
For assay [20], the target named is Rho-associated protein kinase 1 (Homo sapiens) (UniProt Q13464). The settings on record: at 0.1 µM.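 Note: values are mean percent inhibition of ROCK1.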
Chain of Rho-associated protein kinase 1 (Homo sapiens) (Q13464 2-1354 limits assumed): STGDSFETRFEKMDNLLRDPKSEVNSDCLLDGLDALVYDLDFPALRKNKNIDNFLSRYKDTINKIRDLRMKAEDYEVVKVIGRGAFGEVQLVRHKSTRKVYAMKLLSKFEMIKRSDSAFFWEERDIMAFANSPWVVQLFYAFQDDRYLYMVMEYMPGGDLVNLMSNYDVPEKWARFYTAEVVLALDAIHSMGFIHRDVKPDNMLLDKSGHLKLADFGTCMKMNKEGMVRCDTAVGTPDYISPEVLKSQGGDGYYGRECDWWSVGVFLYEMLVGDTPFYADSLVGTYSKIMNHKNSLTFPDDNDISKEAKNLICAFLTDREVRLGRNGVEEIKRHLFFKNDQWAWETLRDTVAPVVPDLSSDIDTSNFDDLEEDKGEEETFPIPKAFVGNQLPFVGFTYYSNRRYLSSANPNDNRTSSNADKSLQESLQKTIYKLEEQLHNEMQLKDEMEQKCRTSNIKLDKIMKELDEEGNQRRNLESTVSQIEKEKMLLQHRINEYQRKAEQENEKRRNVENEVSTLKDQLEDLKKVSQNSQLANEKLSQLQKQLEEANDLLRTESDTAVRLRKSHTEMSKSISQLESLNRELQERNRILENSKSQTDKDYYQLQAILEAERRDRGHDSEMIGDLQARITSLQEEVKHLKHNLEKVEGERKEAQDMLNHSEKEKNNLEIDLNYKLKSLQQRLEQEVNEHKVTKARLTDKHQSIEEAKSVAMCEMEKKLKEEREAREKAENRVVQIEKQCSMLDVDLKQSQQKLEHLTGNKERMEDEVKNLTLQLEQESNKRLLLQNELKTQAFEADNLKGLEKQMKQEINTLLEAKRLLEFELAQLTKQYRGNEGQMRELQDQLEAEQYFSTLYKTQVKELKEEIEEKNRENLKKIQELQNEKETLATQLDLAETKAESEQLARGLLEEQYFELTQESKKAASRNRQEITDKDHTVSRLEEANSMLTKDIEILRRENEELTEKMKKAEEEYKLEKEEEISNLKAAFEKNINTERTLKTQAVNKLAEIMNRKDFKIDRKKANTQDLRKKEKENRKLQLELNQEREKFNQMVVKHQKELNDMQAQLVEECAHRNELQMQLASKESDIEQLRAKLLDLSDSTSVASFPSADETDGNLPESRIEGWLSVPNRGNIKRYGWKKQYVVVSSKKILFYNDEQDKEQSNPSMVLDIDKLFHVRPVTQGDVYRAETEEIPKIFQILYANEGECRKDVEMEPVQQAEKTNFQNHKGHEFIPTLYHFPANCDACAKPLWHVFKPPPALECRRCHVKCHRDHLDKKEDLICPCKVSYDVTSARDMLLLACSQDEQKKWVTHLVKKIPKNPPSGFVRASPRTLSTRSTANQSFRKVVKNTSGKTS

The values that follow come from ChEMBL document CHEMBL1961873, “Compounds: GSK PKIS; Assays: Nanosyn kinase panel” (2012).

Chain of Protein kinase C beta type (Homo sapiens) (P05771 2-671 limits assumed): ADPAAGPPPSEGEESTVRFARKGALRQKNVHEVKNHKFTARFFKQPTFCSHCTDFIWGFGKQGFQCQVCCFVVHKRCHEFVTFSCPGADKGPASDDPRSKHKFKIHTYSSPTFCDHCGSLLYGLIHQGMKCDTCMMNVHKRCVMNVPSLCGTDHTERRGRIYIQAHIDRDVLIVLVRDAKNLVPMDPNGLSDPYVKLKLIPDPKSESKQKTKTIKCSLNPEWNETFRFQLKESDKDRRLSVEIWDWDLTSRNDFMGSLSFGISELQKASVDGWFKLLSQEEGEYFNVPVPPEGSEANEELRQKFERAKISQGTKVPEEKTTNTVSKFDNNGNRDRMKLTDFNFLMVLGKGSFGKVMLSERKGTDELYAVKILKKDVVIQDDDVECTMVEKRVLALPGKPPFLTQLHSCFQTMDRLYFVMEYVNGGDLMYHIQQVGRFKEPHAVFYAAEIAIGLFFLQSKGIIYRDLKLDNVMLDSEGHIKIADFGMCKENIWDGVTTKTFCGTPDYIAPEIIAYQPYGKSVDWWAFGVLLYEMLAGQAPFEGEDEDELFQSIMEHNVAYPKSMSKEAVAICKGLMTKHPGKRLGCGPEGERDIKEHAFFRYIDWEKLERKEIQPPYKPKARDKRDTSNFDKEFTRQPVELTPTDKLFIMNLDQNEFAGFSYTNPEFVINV

For the molecule `CN(C)c1ccc2c(c1)/C(=C/Nc1ccc(S(N)(=O)=O)cc1)C(=O)N2`, the inhibition (commonly the drop in the measured response relative to a control, in per cent) in assay [1] worked out at 2.72%; in assay [2], 2.24%; in assay [3], 1.5%; in assay [4], 1.16%; in assay [5] it was 0.84%; in [6], 1.61%. The inhibition was 1.98% in [7]; 2.16% in assay [8]; 7.78% in [9]; 1.23% in assay [10]; 5.28% in assay [11]; 3.16% in assay [12]. In addition, the inhibition in [13] was found to be 4.44%; in [14] it was 2.39%; in [15], 1.76%; in assay [16] it was 1.53%; in assay [17] it was 8.65%; in assay [18], 0.94%. Moreover, the values for the inhibition in assay [19] and in assay [20] were 2.58% and 0.76%, respectively.
